# Measurements: PubChem BioAssay
# Values joined by “and” are separate entries in the source; they are usually repeats but may differ in a detail not shown here. Identical values can stand only once. Active and inactive are the calls of the source.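 Rule for the calls, unless noted: active = compounds whose cell count with miR-34 switched on is under 0.7 times the count with it off; inactive = the rest.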
# Assays:
# [1] = hESC survival regulators, cell-based (AID 493140; call rule not given here;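 note: cells exposed to compounds for four days before counting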); details: human embryonic stem cell survival screen; stronger effect = higher value
# [2] = liver-stage malaria parasite growth inhibition, primary screen, cell-based, HepG2, luciferase luminescence, HepG2 viability (AID 624349; in the data active = parasite load remaining mostly below about 12%, no sharp cut-off; inactive = mostly above about 10%;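 note: 100% = mean of DMSO negative control wells on the same plate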); details: P. berghei liver stage in HepG2, luciferase luminescence, concentration not given here; parasite load remaining: stronger effect = lower value; viability: measured here: HepG2 viability without parasites
# [3] = sensitizers of A549 cells to miR-34 induction, primary screen, imaging, A549 dox-inducible miR-34, nuclei and caspase counts (AID 1347080); details: A549 miR-34 inducible, Hoechst nuclei count, 48 h
# [4] = biological target: Mitogen-activated protein kinase 7 (Homo sapiens) (UniProt Q13164); assay: ERK5 transactivation activators in reporter cells, primary screen, cell-based, HTS (AID 1508626;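 active = luciferase signal above three times the same-plate solvent-only control wells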;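 note: luciferase driven by Gal4-ERK5 fusion binding five Gal4 sites before minimal TATA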); details: HeLa Gal4-ERK5 transactivation, 18 h, at 5 µM, stronger effect = higher value
# [5] = biological target: NAD(+) hydrolase SARM1 (Homo sapiens) (UniProt Q6SZW1); assay: SARM1 TIR NADase inhibitors, cell lysate, NAD-Glo luminescence (AID 1508614;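 active = compound whose remaining NAD level is above about 45 nM, limit read from the data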;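 note: higher remaining NAD means stronger inhibition of SARM1 NADase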); details: SAM-TIR HEK293T lysate NADase, at 1 µM, stronger effect = higher value
# [6] = kinase inhibitors against Plasmodium liver-stage infection, cell-based, known kinase inhibitor set, luminescence, hepatoma host viability (AID 624392; call rule not given here;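 note: infected cells incubated roughly two days before readout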); details: Plasmodium liver stage in hepatoma cells, luciferase luminescence, concentration not given here; liver cell % of control: measured here: host liver cell viability; parasite % of control: stronger effect = lower value
# [7] = survival rescue of mitochondrial mutant cells in low glucose, primary screen, MELAS cybrids, Rieske KO mouse fibroblasts, CellTiter-Glo (AID 1508586;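 active = mean z-score across replicates of 1.96 or higher in either the MELAS or the Rieske mutant cell line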;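 note: z relative to plate mean and SD of compound and empty wells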)
# [8] = viability rescue of complex I mutant cybrids, primary screen, cell-based, galactose medium, ATP luminescence (AID 1645843;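 active = z-score of at least 1.8 in each of two replicates, scored against plate mean and spread of sample wells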;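 note: positive z means more ATP and so rescue of galactose-driven cybrid death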); details: complex I mutant cybrid cells, 72 h, stronger effect = higher value
# [9] = stronger effect = lower value, cell number ratio, induced over uninduced
# [10] = measured here: relative caspase fold change +Dox/-Dox
# [11] = measured here: total cells with miR-34 induction, stronger effect = lower value
# [12] = measured here: total cells without miR-34 induction
# [13] = MELAS cybrid survival, CellTiter-Glo 48 h, stronger effect = higher value
# [14] = Rieske KO mouse fibroblast survival, CellTiter-Glo 72 h
# Mitogen-activated protein kinase 7 (Homo sapiens), sequence (Q13164 whole entry, looked up, the tested form may be a part): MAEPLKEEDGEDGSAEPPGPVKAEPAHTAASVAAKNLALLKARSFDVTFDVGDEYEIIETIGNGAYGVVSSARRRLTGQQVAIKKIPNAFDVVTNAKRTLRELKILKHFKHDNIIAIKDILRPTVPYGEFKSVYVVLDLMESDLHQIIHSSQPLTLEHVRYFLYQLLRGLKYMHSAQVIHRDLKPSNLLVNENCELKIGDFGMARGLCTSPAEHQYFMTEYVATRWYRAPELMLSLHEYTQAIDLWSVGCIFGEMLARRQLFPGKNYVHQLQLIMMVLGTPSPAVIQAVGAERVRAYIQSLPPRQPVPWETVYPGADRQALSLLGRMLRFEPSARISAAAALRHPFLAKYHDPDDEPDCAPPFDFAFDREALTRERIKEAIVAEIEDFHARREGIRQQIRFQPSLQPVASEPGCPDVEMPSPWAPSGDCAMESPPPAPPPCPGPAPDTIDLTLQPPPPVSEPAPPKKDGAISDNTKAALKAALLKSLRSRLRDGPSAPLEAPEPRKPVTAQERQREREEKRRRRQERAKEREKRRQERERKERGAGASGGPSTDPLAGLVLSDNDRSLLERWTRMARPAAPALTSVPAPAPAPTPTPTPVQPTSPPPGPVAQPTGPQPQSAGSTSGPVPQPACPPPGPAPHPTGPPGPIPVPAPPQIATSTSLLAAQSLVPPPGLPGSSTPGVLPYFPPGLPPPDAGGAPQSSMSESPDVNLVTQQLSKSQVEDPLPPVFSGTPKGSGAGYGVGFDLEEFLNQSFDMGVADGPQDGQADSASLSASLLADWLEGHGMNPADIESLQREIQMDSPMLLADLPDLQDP
# NAD(+) hydrolase SARM1 (Homo sapiens), sequence (Q6SZW1 whole entry, looked up): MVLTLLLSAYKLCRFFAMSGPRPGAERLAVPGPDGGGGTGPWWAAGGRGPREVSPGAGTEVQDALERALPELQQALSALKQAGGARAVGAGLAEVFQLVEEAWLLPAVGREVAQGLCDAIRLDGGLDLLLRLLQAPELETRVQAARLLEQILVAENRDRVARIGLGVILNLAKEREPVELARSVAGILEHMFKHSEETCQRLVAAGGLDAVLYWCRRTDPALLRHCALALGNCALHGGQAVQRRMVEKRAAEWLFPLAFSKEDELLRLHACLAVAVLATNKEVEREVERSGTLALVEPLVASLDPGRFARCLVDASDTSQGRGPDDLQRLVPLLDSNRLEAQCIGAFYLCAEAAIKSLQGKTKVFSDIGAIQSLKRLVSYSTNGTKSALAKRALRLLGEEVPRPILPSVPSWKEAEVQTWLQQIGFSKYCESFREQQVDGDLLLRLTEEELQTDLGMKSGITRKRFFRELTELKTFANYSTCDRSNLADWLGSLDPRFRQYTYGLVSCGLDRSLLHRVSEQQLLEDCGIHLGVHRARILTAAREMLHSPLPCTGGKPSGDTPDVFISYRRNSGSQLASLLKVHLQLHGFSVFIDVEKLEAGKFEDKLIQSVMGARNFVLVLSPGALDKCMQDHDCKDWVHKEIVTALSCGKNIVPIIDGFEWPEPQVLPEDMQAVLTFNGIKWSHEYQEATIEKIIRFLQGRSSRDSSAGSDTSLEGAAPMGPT
smiles,measurement,setting,value
C=N[C@@H](C(=O)N[C@@H]1C(=O)N2[C@@H]1SC(C)(C)[C@@H]2C(=O)O)c1ccccc1,survival,[1],22.6 (inactive)
same,parasite load remaining,[2],47.6% (inactive) and 102% (inactive)
same,viability,[2],47.2% and 93.5%
same,fold change,[3]; [9],0.849 (inactive)
same,fold change,[3]; [10],1.16
same,cell count,[3]; [11],8000
same,cell count,[3]; [12],9420
same,luciferase signal,[4],80 AU (inactive)
O=[N+]([O-])OCC(CO[N+](=O)[O-])O[N+](=O)[O-],parasite load remaining,[2],15.2% (inactive)
same,viability,[2],94.3%
same,fold change,[3]; [9],0.846 (inactive)
same,fold change,[3]; [10],4.5
same,cell count,[3]; [11],10800
same,cell count,[3]; [12],12700
same,remaining NAD,[5],10 nM (inactive)
Cc1cc(Nc2nc(NC(C)c3ccc(F)cc3)c(C#N)cc2F)n[nH]1 (centres undefined),liver cell % of control,[6],55.1% and 77.3% and 95.6%
same,parasite % of control,[6],1.2% (inactive) and 12.7% (inactive) and 40% (inactive)
same,fold change,[3]; [9],1.16 (inactive)
same,fold change,[3]; [10],0.511
same,cell count,[3]; [11],1300
same,cell count,[3]; [12],1120
same,z-score,[7]; [13],2.18 (active)
same,z-score,[7]; [14],-3.18
Cc1[nH]c(C=C2C(=O)Nc3ccccc32)c(C)c1CCC(=O)O,liver cell % of control,[6],515% and 322% and 191%
same,parasite % of control,[6],51% (inactive) and 49.5% (inactive) and 54.8% (inactive)
same,fold change,[3]; [9],0.955 (inactive)
same,fold change,[3]; [10],0.799
same,cell count,[3]; [11],7040
same,cell count,[3]; [12],7360
same,z-score,[7]; [13],-0.288 (inactive)
same,z-score,[7]; [14],0.507
CN[C@H](CC(C)C)C(=O)N[C@H]1C(=O)N[C@@H](CC(N)=O)C(=O)N[C@H]2C(=O)N[C@H]3C(=O)N[C@H](C(=O)N[C@H](C(=O)O)c4cc(O)cc(O)c4-c4cc3ccc4O)[C@H](O)c3ccc(c(Cl)c3)Oc3cc2cc(c3O[C@@H]2OC(CO)[C@@H](O)[C@H](O)[C@H]2O[C@H]2C[C@](C)(N)[C@H](O)[C@H](C)O2)Oc2ccc(cc2Cl)[C@H]1O (some centres undefined),parasite load remaining,[2],59.3% (inactive)
same,viability,[2],113%
same,fold change,[3]; [9],0.843 (inactive)
same,fold change,[3]; [10],1.57
same,cell count,[3]; [11],8980
same,cell count,[3]; [12],10700
same,z-score,[7]; [13],-0.371 (inactive)
same,z-score,[7]; [14],-0.181
CCC(C)C(=O)OC1CC(O)C=C2C=CC(C)C(CCC(O)CC(O)CC(=O)O)C21 (centres undefined),fold change,[3]; [9],0.961 (inactive)
same,fold change,[3]; [10],1.91
same,cell count,[3]; [11],10300
same,cell count,[3]; [12],10800
same,z-score,[8],0.5 (inactive)
CCC1OC(=O)C(C)C(=O)C(C)C(OC2OC(C)CC(N(C)C)C2O)[C@](C)(OC)CC(C)C(=O)C(C)C2N(CCCCn3cnc(-c4cccnc4)c3)C(=O)O[C@]12C (some centres undefined),fold change,[3]; [9],0.904 (inactive)
same,fold change,[3]; [10],0.557
same,cell count,[3]; [11],7630
same,cell count,[3]; [12],8440
same,z-score,[8],0 (inactive)
CN1CC(=O)N2C(Cc3c([nH]c4ccccc34)C2c2ccc3c(c2)OCO3)C1=O (centres undefined),fold change,[3]; [9],0.932 (inactive)
same,fold change,[3]; [10],1.44
same,cell count,[3]; [11],6940
same,cell count,[3]; [12],7450
same,z-score,[8],1.56 (inactive)
C=C1C(=CC=C2CCC[C@@]3(C)C2CCC3C(C)CCCC(C)(C)O)CC(O)CC1O (some centres undefined),fold change,[3]; [9],0.912 (inactive)
same,fold change,[3]; [10],1.66
same,cell count,[3]; [11],9420
same,cell count,[3]; [12],10300
same,z-score,[8],-1.52 (inactive)
CC(=O)O[C@@]12COC1CC(O)[C@@]1(C)C(=O)C(O)C3=C(C)C(OC(=O)C(O)C(NC(=O)OC(C)(C)C)c4ccccc4)C[C@](O)(C(OC(=O)c4ccccc4)C21)C3(C)C (some centres undefined),fold change,[3]; [9],1.14 (inactive)
same,fold change,[3]; [10],1.25
same,cell count,[3]; [11],3410
same,cell count,[3]; [12],2990
same,z-score,[8],-1.09 (inactive)
CN1C(=O)CCC1c1cccnc1 (centres undefined),fold change,[3]; [9],0.988 (inactive)
same,fold change,[3]; [10],2.52
same,cell count,[3]; [11],9830
same,cell count,[3]; [12],9950
same,z-score,[8],0.965 (inactive)
O=C1NC(C(=O)O)CS1 (centres undefined),fold change,[3]; [9],0.93 (inactive)
same,fold change,[3]; [10],1.73
same,cell count,[3]; [11],9590
same,cell count,[3]; [12],10300
same,z-score,[8],1.05 (inactive)
NC(C(=O)NC1C(=O)N2C(C(=O)O)=C(CSc3cn[nH]n3)CSC12)c1ccc(O)cc1 (centres undefined) (tested in a mixture with another compound),fold change,[3]; [9],0.899 (inactive)
same,fold change,[3]; [10],1.68
same,cell count,[3]; [11],9710
same,cell count,[3]; [12],10800
same,z-score,[8],0.555 (inactive)
CN(C)CCC=C1c2ccccc2COc2ccccc21,fold change,[3]; [9],0.942 (inactive)
same,fold change,[3]; [10],2.06
same,cell count,[3]; [11],8300
same,cell count,[3]; [12],8810
same,z-score,[8],-0.535 (inactive)
CCC1=CC2CN(C1)Cc1c([nH]c3ccccc13)[C@@](C(=O)OC)(c1cc3c(cc1OC)N(C)C1[C@@](O)(C(=O)OC)C(OC(C)=O)[C@]4(CC)C=CCN5CC[C@]31C54)C2 (some centres undefined),fold change,[3]; [9],1.19 (inactive)
same,fold change,[3]; [10],1.47
same,cell count,[3]; [11],1620
same,cell count,[3]; [12],1360
same,z-score,[8],-1.06 (inactive)
O=c1c(OC2OC(CO)C(O)C(O)C2O)c(-c2ccc(O)c(O)c2)oc2cc(O)cc(O)c12 (centres undefined),fold change,[3]; [9],0.911 (inactive) and 0.974 (inactive)
same,fold change,[3]; [10],0.962 and 2.15
same,cell count,[3]; [11],4950 and 10100
same,cell count,[3]; [12],5430 and 10300
same,z-score,[8],-1.74 (inactive) and 0.575 (inactive)
CC[C@]1(O)CC2CN(CCc3c([nH]c4ccccc34)[C@@](C(=O)OC)(c3cc4c(cc3OC)N(C)C3[C@@](O)(C(N)=O)C(O)[C@]5(CC)C=CCN6CC[C@]43C65)C2)C1 (some centres undefined),fold change,[3]; [9],0.722 (inactive)
same,fold change,[3]; [10],1.09
same,cell count,[3]; [11],1070
same,cell count,[3]; [12],1480
same,z-score,[8],-1.19 (inactive)
COC1C=CO[C@@]2(C)Oc3c(C)c(O)c4c(O)c(c5c(nc6cc(C)ccn65)c4c3C2=O)NC(=O)C(C)=CC=CC(C)C(O)C(C)C(O)C(C)C(OC(C)=O)C1C (some centres undefined),fold change,[3]; [9],0.986 (inactive)
same,fold change,[3]; [10],1.96
same,cell count,[3]; [11],9910
same,cell count,[3]; [12],10000
same,z-score,[8],1.96 (active)
C#C[C@]1(O)CCC2C3C(C)CC4=C(CCC(=O)C4)C3CC[C@@]21C (some centres undefined),fold change,[3]; [9],0.909 (inactive)
same,fold change,[3]; [10],1.5
same,cell count,[3]; [11],8730
same,cell count,[3]; [12],9600
same,z-score,[8],-0.655 (inactive)
CN1C2CC(OC(=O)C(CO)c3ccccc3)CC1C1OC12 (centres undefined),fold change,[3]; [9],0.901 (inactive)
same,fold change,[3]; [10],2.66
same,cell count,[3]; [11],9400
same,cell count,[3]; [12],10400
same,z-score,[8],0.87 (inactive)
Nc1nc(Cl)nc2c1ncn2C1OC(CO)C(O)C1O (centres undefined),fold change,[3]; [9],1.26 (inactive)
same,fold change,[3]; [10],0.688
same,cell count,[3]; [11],2120
same,cell count,[3]; [12],1680
same,z-score,[8],-0.02 (inactive)
O=C1C2CCCCC2C(=O)N1CCCCN1CCN(c2nsc3ccccc23)CC1 (centres undefined),fold change,[3]; [9],0.926 (inactive)
same,fold change,[3]; [10],1.74
same,cell count,[3]; [11],7810
same,cell count,[3]; [12],8440
same,z-score,[8],-1.79 (inactive)
